Test systems include T-47D breast; BT-549 breast; MDA-MB-435 melanoma; SW-620 colon; MCF7 breast; HCT-116 colon; HCC-2998 colon; KM12 colon.
Experiment in all cases: NCI-60 one-dose screen, 48 h (100 = growth as untreated, 0 = no growth, -100 = all killed)
Holding throughout (conditions): 10 µM unless noted

Compounds without any hit were thinned out: in the full panel of roughly 83,000, 20% have a hit.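 Treatment: one concentration, 48 hours, 96-well format. Scoring: percent growth, with anything below 10 considered active.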 A number with no mark means an inactive call. Activity calls are given as the source filed them.

Regarding `COc1ccc(-n2c(C)cc(-c3ccccc3)c2C)cc1`, the growth in the assay on T-47D breast is 27.5%; in the assay with BT-549 breast, 47%; in the assay on MDA-MB-435 melanoma, 12.1%; with SW-620 colon, 41.2%; in the assay with MCF7 breast, 28%; in the assay with HCT-116 colon it was 21%. Also, the growth in the assay on HCC-2998 colon was 35.1%; in the assay with KM12 colon it was 37.7%.
With `COc1ccc(C2SCC(=O)N2NC(=O)c2ccc(NC(=O)c3ccccn3)cc2)cc1OC` (stereo not drawn), the growth in the assay on T-47D breast is 97.8%; with BT-549 breast, 102%; in the assay on MDA-MB-435 melanoma, 104%; with SW-620 colon, 104%; with MCF7 breast it was 104%; in the assay on HCT-116 colon, 100%. Moreover, the growth is 104% in the assay with HCC-2998 colon and 95.8% in the assay on KM12 colon.
Take `NS(=O)(=O)c1ccc(NCC(=O)Nc2ccc(-c3nc4ccccc4s3)cc2)cc1`: the growth is 46.4% in the assay with T-47D breast; 14.5% with BT-549 breast; 77% in the assay with MDA-MB-435 melanoma; 63.7% with SW-620 colon; 27.6% in the assay on MCF7 breast; 25.1% with HCT-116 colon. The growth is 87.6% in the assay with HCC-2998 colon and 61.6% in the assay with KM12 colon.
Regarding `Cc1ccc2c(c1)C(C)Cc1c(N(C)C)ncnc1N2C` (stereo not drawn), the growth with T-47D breast is 34.8%; with BT-549 breast, 30.6%; in the assay on MDA-MB-435 melanoma, -6.18% (active); in the assay with SW-620 colon it was 20.6%; in the assay on MCF7 breast, 16.9%; in the assay on HCT-116 colon, 19%. Further, the growth with HCC-2998 colon was 58.2%; with KM12 colon it was 26.2%.
`COc1ccc(C(=O)c2cc(OC)c(OC)c(OC)c2)cc1/C=C/C(=O)c1ccc2c(c1)OCO2`: the growth is 33.1% with T-47D breast; -10.4% (active) in the assay on BT-549 breast; 21.6% in the assay on MDA-MB-435 melanoma; -35.4% (active) with SW-620 colon; 19.8% in the assay with MCF7 breast; -78.6% (active) with HCT-116 colon. For the same compound, the growth in the assay on HCC-2998 colon is 27.3%; in the assay with KM12 colon, -12% (active).
For `COc1ccc(/C=C/C(=O)OCC(=O)NNC(=O)c2ccccc2)cc1OC`, the growth with T-47D breast was 101%; in the assay on BT-549 breast, 98.6%; with MDA-MB-435 melanoma, 104%; in the assay on SW-620 colon, 98.4%; in the assay with MCF7 breast it was 85.6%; in the assay on HCT-116 colon, 103%. The growth was 127% in the assay on HCC-2998 colon and 115% in the assay on KM12 colon.
As for `CC(C)C[C@H](NC(=O)Cn1ccc(NCc2ccccc2)cc1=O)B(O)O`, the growth in the assay on T-47D breast is -14.6% (active); in the assay on BT-549 breast, 3.58% (active); in the assay with MDA-MB-435 melanoma, -62.2% (active); in the assay on SW-620 colon it was 4.73% (active); with MCF7 breast it was 28.9%; in the assay with HCT-116 colon, -47.7% (active). For the same compound, the growth in the assay on HCC-2998 colon was 0.885% (active); in the assay on KM12 colon, 24.7%.
Turning to `Nc1nn2cc(-c3ccc(Cl)s3)nc2c2ccccc12`, the growth was 55.8% in the assay on T-47D breast; 105% in the assay on BT-549 breast; 93.4% with MDA-MB-435 melanoma; 98.6% with SW-620 colon; 44.3% in the assay on MCF7 breast; 77.6% in the assay on HCT-116 colon. For the same compound, the growth is 92.4% in the assay on HCC-2998 colon and 79.2% in the assay on KM12 colon.
As to `CCCCNC(=O)NS(=O)(=O)c1ccc(N2N=C(c3ccc(C)cc3C)CC2c2ccc(OC)cc2)cc1` (stereo not drawn), the growth was 75% with T-47D breast; 49.9% with BT-549 breast; 9.96% (active) in the assay with MDA-MB-435 melanoma; 75.9% in the assay on SW-620 colon; 48.7% in the assay on MCF7 breast; 51.6% in the assay on HCT-116 colon. Also, the figures for the growth in the assay on HCC-2998 colon and with KM12 colon were 58.6% and 48%, respectively.
Regarding `N#Cc1c(NC(=O)c2ccc([N+](=O)[O-])o2)[n+]([O-])c2cc(F)c(F)cc2[n+]1[O-]`, the growth in the assay with T-47D breast was 118%; in the assay on BT-549 breast, 203%; in the assay on MDA-MB-435 melanoma it was 109%; with SW-620 colon it was 128%; in the assay with MCF7 breast it was 96.5%; with HCT-116 colon it was 104%. Also, the growth is 106% in the assay with HCC-2998 colon and 98.9% with KM12 colon.
With `COc1ccc(C2=CC(c3ccc(Oc4ccnc5cc(Cl)ccc45)c(OC)c3)c3c(nc(OC)[nH]c3=O)N2)cc1` (stereo not drawn), the growth is 53.8% with T-47D breast; 39.5% with BT-549 breast; 71.3% with MDA-MB-435 melanoma; 50.2% with SW-620 colon; 35.7% in the assay with MCF7 breast; 35.8% with HCT-116 colon. The growth with HCC-2998 colon was 84.3%; in the assay with KM12 colon, 65.5%.
In the case of `COc1cccc(-c2nc3sccn3c2-c2ccnc(NCCCNS(=O)(=O)c3ccccc3)n2)c1`, the growth is 0.88% (active) in the assay on T-47D breast; 47.2% in the assay with BT-549 breast; 40.9% in the assay on MDA-MB-435 melanoma; 75.1% with SW-620 colon; 52% with MCF7 breast; 38.6% with HCT-116 colon. The growth in the assay on HCC-2998 colon is 93.8%; in the assay with KM12 colon, 43.5%.
On to `COc1cccc(-c2nc3sccn3c2-c2ccnc(NCCCNS(=O)(=O)c3ccc(F)cc3)n2)c1`, for which the growth in the assay with T-47D breast is -8.19% (active); in the assay on BT-549 breast it was 29.6%; in the assay with MDA-MB-435 melanoma it was 25.2%; in the assay on SW-620 colon, 58.4%; in the assay on MCF7 breast, 39.9%; in the assay with HCT-116 colon, 19.9%. The growth in the assay with HCC-2998 colon is 82.4%; in the assay on KM12 colon, 22.1%.
In the case of `O=C1c2ccccc2C(=O)c2c(N=Nc3sc(=O)[nH]c3S)cccc21`, the growth with T-47D breast is 82.4%; in the assay on BT-549 breast it was 109%; with MDA-MB-435 melanoma, 100%; in the assay with SW-620 colon, 90%; in the assay on MCF7 breast, 72%; in the assay on HCT-116 colon, 95.7%. Further, the growth was 102% with HCC-2998 colon and 90.3% in the assay on KM12 colon.
In the case of `CSc1nc(-c2cc3ccccc3o2)cc(-c2ccc(Cl)cc2)c1C#N`, the growth in the assay with T-47D breast is 24.7%; in the assay on BT-549 breast, 115%; with MDA-MB-435 melanoma it was 111%; in the assay on SW-620 colon it was 71.1%; with MCF7 breast, 14%; in the assay with HCT-116 colon, 58.8%. Moreover, the growth in the assay with HCC-2998 colon is 85.6%; with KM12 colon, 40.4%.
On to `O=C1OC(c2ccccc2)=N/C1=C\c1ccc([N+](=O)[O-])cc1`, for which the growth was 106% in the assay with T-47D breast; 101% in the assay on BT-549 breast; 106% in the assay on MDA-MB-435 melanoma; 92.4% in the assay with SW-620 colon; 103% in the assay with MCF7 breast; 97.8% in the assay on HCT-116 colon. The values for the growth in the assay on HCC-2998 colon and with KM12 colon were 108% and 94.5%, respectively.

Source of the values: PubChem BioAssay (NCI).
